Assay results as given in PubChem BioAssay.
Several values for one entry are separate records, joined by “and”; a condition that tells them apart may be missing. Equal values may be shown once. Where a structure was tested more than once in an assay, its records may differ in their call. Activity calls are given as the source filed them.

Experiment: CREB reporter modulators without forskolin, primary screen, cell-based, PC12, CRE-LacZ reporter, unstimulated (AID 1145)
Conditions: no forskolin, luminescence, 4.5 h, higher = more signal, called active from +8 up or from −8 down

Row | SMILES | z-score
1 | C=CCN(CCCC)C(=O)C1N(C(C)(C)CO)C(=O)C2C(C(=O)O)C3C=CC21O3 (stereo unspecified) | -0.627 (inactive) and -0.611 (inactive)
2 | COC(=O)[C@@]1(Cc2ccccc2)[C@H]2c3cc(C(=O)N(C)C)n(C[C@H](O)CO)c3C[C@H]2CN1C(=O)c1ccccc1 | 1.35 (inactive) and 0.204 (inactive)
3 | C[C@@H]1CN2[C@@H](CC[C@@H](C)[C@@H]2c2ccc(Br)cc2)C(=O)O1 | 0.74 (inactive) and 2 (inactive)
4 | COC(=O)C1=C(C)N(Cc2ccccc2)[C@]23O[C@](C(=O)OC)(C(=O)N2[C@@H]1c1ccccc1)[C@@H](C(=O)OC)[C@H]3C(=O)OC | 0.745 (inactive) and -0.487 (inactive)
5 | C=CCN(Cc1ccccc1)C(=O)C1N(c2ccc(CCO)cc2)C(=O)C2C(C(=O)O)C3C=CC21O3 (stereo unspecified) | 0.195 (inactive) and -0.899 (inactive)
6 | CCOC(=O)C[C@H]1[C@H](OC(=O)c2ccccc2-c2ccccc2)[C@@H](NC(=O)Cc2ccc(OC)cc2)c2cc(OCCCO)ccc2N1C(=O)c1ccc2ccccc2n1 | 7.64 (inactive) and -1.13 (inactive)
7 | CC(C)CCN1CCc2nc(-c3ccccc3)c3c(c2C1)CO[C@@H](C)C3 | 4.64 (inactive)
8 | CCOC(=O)[C@@H]1CC=C2CC1C(=O)N1CCC[C@@H]1[C@H]2O[Si](C)(C)C(C)(C)C (stereo partly specified) | -0.692 (inactive) and -1.5 (inactive)
9 | COC(=O)[C@@]1(Cc2ccc(OC)cc2)[C@H]2c3cc(C(=O)N(C)C)n(Cc4ccc(O)c(OC)c4)c3C[C@H]2CN1C(=O)c1ccccc1 | 0.583 (inactive) and 0.197 (inactive)
10 | CO[C@H]1COC(=O)CC=C[C@H](C)[C@H](OC)COC(=O)[C@@H](C)COC(=O)CC=C[C@@H]1C | -0.116 (inactive) and -1.19 (inactive)
11 | CCOC(=O)C[C@H]1[C@H](OC(=O)c2ccccc2-c2ccccc2)[C@@H](NC(=O)c2ccccc2)c2cc(OCCCO)ccc2N1C(=O)c1ccc2ccccc2n1 | 9.27 (active) and -0.23 (inactive)
12 | C=CCN(CCCC)C(=O)C1N(c2c(Cl)cccc2CO)C(=O)C2C(C(=O)O)C3C=CC21O3 (stereo unspecified) | -0.887 (inactive) and -1.3 (inactive)

Experiment: CREB reporter modulators under forskolin, primary screen, cell-based, PC12, CRE-LacZ reporter, forskolin-stimulated (AID 1146);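 note: PC12 cells with 6xCRE LacZ reporter stimulated by forskolin 10 µM; beta-galactosidase reporter signal reflecting CREB driven transcription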
Conditions: luminescence, 4.5 h, higher = more signal, called active from +8 up or from −8 down

Row | SMILES | z-score
13 | CC(CO)N1C(=O)[C@@H]2C3C(=O)OCCC=C[C@H]3OC23C=CCN(c2ccc(Cl)cc2)C(=O)[C@@H]13 (stereo partly specified) | -0.613 (inactive) and 0.478 (inactive)
14 | CCOC(=O)NN=C1C[C@@H](O)[C@@H](O)[C@@H]2[C@@H]3C(=O)N(Cc4ccc5c(c4)OCO5)C(=O)[C@@H]3CC[C@@H]12 | -0.341 (inactive)
15 | C=CCN(C(=O)C(c1cccs1)N(C(=O)/C=C\C(=O)O)c1ccc(CCO)cc1)C(C)(C)C (stereo unspecified) | 0.332 (inactive) and -0.439 (inactive)
16 | C=CCN(C(=O)C(c1cccs1)N(C(=O)/C=C\C(=O)O)c1c(Cl)cccc1CO)C(C)(C)C (stereo unspecified) | -0.386 (inactive) and -0.514 (inactive)
17 | C=CCN(CCCCC)C(=O)C1N(c2c(Cl)cccc2CO)C(=O)C2C(C(=O)O)C3C=CC21O3 (stereo unspecified) | 0.209 (inactive) and -0.0386 (inactive)
18 | C=CCN(CCCC)C(=O)C(c1cccs1)N(CCOCCO)C(=O)/C=C\C(=O)O (stereo unspecified) | -0.43 (inactive) and -0.359 (inactive)
19 | CCCCCN1CC=CC23O[C@@H]4C=CCCOC(=O)C4[C@H]2C(=O)N(C(C)CO)[C@@H]3C1=O (stereo partly specified) | -0.215 (inactive) and -0.498 (inactive)
20 | COC(=O)[C@H](C)NC(=O)CCC1CC(OC(=O)NCCc2ccc(F)cc2)CC2(CCCC(COC(=O)NCCCN3CCCC3=O)O2)O1 (stereo partly specified) | 0.597 (inactive)
21 | COC(=O)C1=C(C)N(Cc2ccccc2)C2=C(C(C)=O)C[C@@](O)(C(=O)OC)C(=O)N2[C@@H]1c1ccccc1 | -0.711 (inactive) and -0.239 (inactive)
22 | C=CCN(CCCCC)C(=O)C(c1cccs1)N(C(=O)/C=C\C(=O)O)c1c(Cl)cccc1CO (stereo unspecified) | 1.2 (inactive) and 0.266 (inactive)
23 | CC(C)CON=C1C[C@@H](O)[C@@H](O)[C@@H]2[C@@H]3C(=O)N(c4cccc(Oc5ccccc5)c4)C(=O)[C@@H]3CC[C@H]12 | 0.235 (inactive)
24 | C=CCN(C(=O)C(c1cccs1)N(C(=O)/C=C\C(=O)O)C(C)(C)CO)c1ccc(OC)cc1 (stereo unspecified) | -1.07 (inactive) and 0.149 (inactive)
25 | CCCNC(=O)OC[C@H]1O[C@H](CCON=C(C)CCN2CCc3nc(-c4ccccc4)c(-c4ccccc4)cc3C2)C=C[C@@H]1Oc1ccc(OC)cc1 | -0.113 (inactive)
26 | C=CC[C@@H](O)c1ccc(O)c(F)c1 | 0.347 (inactive) and -1.46 (inactive)
27 | C=CCN(Cc1ccccc1)C(=O)C(c1cccs1)N(C(=O)/C=C\C(=O)O)c1c(Cl)cccc1CO (stereo unspecified) | -0.418 (inactive) and -0.107 (inactive)
28 | CC(C)[Si]1(C(C)C)OCc2cc(CCCc3cc4c(c(CCc5ccccc5)n3)[Si](C(C)C)(C(C)C)OC4)nc(CCc3ccccc3)c21 | -0.315 (inactive) and 0.352 (inactive)
29 | COC(=O)[C@@]1(Cc2ccc(F)cc2)[C@H]2c3cc(C(=O)N4CCCC4)n(Cc4c(CO)[nH]cc(C)c4=O)c3C[C@H]2CN1C(=O)c1ccccc1 | 3.71 (inactive) and 3.05 (inactive)
30 | C=CCN(C(=O)C1N(c2ccc(CCO)cc2)C(=O)C2C(C(=O)O)C3C=CC21O3)c1ccc(OC)cc1 (stereo unspecified) | -0.0772 (inactive) and -0.526 (inactive)
31 | C=CCN(C(=O)C1N(CCOCCO)C(=O)C2C(C(=O)O)C3C=CC21O3)C(C)(C)C (stereo unspecified) | -0.581 (inactive) and 0.0532 (inactive)
32 | CCOC(=O)c1ccc(NC(=O)O[C@H]2[C@H](OC(=O)Nc3ccccc3)[C@H](OC(=O)Nc3ccccc3)[C@@H](OC)O[C@@H]2CO)cc1 | 0.359 (inactive) and -1.63 (inactive)

Row | SMILES | z-score
33 | CC(C)=NOCc1ccc(-c2cn([C@@H]3COC[C@H]3O)nn2)cc1 | 0.607 (inactive)
34 | C[C@@H]1CC[C@H]2C(=O)O[C@H](CN=[N+]=[N-])CN2[C@H]1c1ccc(Br)cc1 | -0.177 (inactive) and -0.414 (inactive)
35 | C=CCN1C(=O)[C@]2(O[C@H](CCn3cc(CCO)nn3)[C@@H]([Si](C)(C)c3ccc(OC)cc3)[C@@H]2C)c2cc(N3C(=O)c4cccc5cccc3c45)ccc21 | -4.15 (inactive) and -3.89 (inactive)
36 | CC(CO)N1C(=O)[C@@H]2C3C(=O)OCCC=C[C@H]3OC23C=CCN(Cc2ccccc2)C(=O)[C@@H]13 (stereo partly specified) | -0.937 (inactive) and -0.56 (inactive)
37 | C=CCN(C(=O)C1N(c2c(Cl)cccc2CO)C(=O)C2C(C(=O)O)C3C=CC21O3)C(C)(C)C (stereo unspecified) | -0.219 (inactive) and -0.51 (inactive)
38 | O=C1C[C@]2(c3ccc([N+](=O)[O-])cc3)C(=O)N(Cc3ccccc3)c3cc(CO)ccc3[C@H]2N1C1CCCCC1 | 1.03 (inactive) and -0.885 (inactive)
39 | C[C@@H](ON=C1[C@H]2CCn3c(=O)n(-c4ccccc4)c(=O)n3[C@H]2[C@H](O)[C@@H]2O[C@H]12)c1cn([C@H](CO)Cc2ccccc2)nn1 | 1.45 (inactive)
40 | C=CCN(CCCC)C(=O)C1N(C(C)(C)CO)C(=O)C2C(C(=O)O)C3C=CC21O3 (stereo unspecified) | -0.414 (inactive) and -0.388 (inactive)
41 | COC(=O)[C@@]1(Cc2ccccc2)[C@H]2c3cc(C(=O)N(C)C)n(C[C@H](O)CO)c3C[C@H]2CN1C(=O)c1ccccc1 | 0.756 (inactive) and -0.209 (inactive)
42 | C[C@@H]1CN2[C@@H](CC[C@@H](C)[C@@H]2c2ccc(Br)cc2)C(=O)O1 | 0.667 (inactive) and 0.0918 (inactive)
43 | COC(=O)C1=C(C)N(Cc2ccccc2)[C@]23O[C@](C(=O)OC)(C(=O)N2[C@@H]1c1ccccc1)[C@@H](C(=O)OC)[C@H]3C(=O)OC | -0.998 (inactive) and -0.909 (inactive)
44 | C=CCN(Cc1ccccc1)C(=O)C1N(c2ccc(CCO)cc2)C(=O)C2C(C(=O)O)C3C=CC21O3 (stereo unspecified) | 0.892 (inactive) and -0.29 (inactive)
45 | CCOC(=O)C[C@H]1[C@H](OC(=O)c2ccccc2-c2ccccc2)[C@@H](NC(=O)Cc2ccc(OC)cc2)c2cc(OCCCO)ccc2N1C(=O)c1ccc2ccccc2n1 | -0.809 (inactive) and -0.751 (inactive)
46 | CC(C)CCN1CCc2nc(-c3ccccc3)c3c(c2C1)CO[C@@H](C)C3 | -0.44 (inactive)
47 | CCOC(=O)[C@@H]1CC=C2CC1C(=O)N1CCC[C@@H]1[C@H]2O[Si](C)(C)C(C)(C)C (stereo partly specified) | 1.25 (inactive) and -1.04 (inactive)
48 | COC(=O)[C@@]1(Cc2ccc(OC)cc2)[C@H]2c3cc(C(=O)N(C)C)n(Cc4ccc(O)c(OC)c4)c3C[C@H]2CN1C(=O)c1ccccc1 | 0.217 (inactive) and -0.742 (inactive)
49 | CO[C@H]1COC(=O)CC=C[C@H](C)[C@H](OC)COC(=O)[C@@H](C)COC(=O)CC=C[C@@H]1C | -0.689 (inactive) and -0.777 (inactive)
50 | CCOC(=O)C[C@H]1[C@H](OC(=O)c2ccccc2-c2ccccc2)[C@@H](NC(=O)c2ccccc2)c2cc(OCCCO)ccc2N1C(=O)c1ccc2ccccc2n1 | 0.158 (inactive) and -0.583 (inactive)
51 | C=CCN(CCCC)C(=O)C1N(c2c(Cl)cccc2CO)C(=O)C2C(C(=O)O)C3C=CC21O3 (stereo unspecified) | -0.718 (inactive) and -0.285 (inactive)
